33 molecules from ChEMBL document CHEMBL1961873, “Compounds: GSK PKIS; Assays: Nanosyn kinase panel” (2012) can be followed below.

Structures are written as SMILES.

One assay concerns the target T1, Serine/threonine-protein kinase D3 (Homo sapiens) (UniProt O94806).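 Further: values are mean inhibition figures against PRKD3.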
T1 sequence (whole entry): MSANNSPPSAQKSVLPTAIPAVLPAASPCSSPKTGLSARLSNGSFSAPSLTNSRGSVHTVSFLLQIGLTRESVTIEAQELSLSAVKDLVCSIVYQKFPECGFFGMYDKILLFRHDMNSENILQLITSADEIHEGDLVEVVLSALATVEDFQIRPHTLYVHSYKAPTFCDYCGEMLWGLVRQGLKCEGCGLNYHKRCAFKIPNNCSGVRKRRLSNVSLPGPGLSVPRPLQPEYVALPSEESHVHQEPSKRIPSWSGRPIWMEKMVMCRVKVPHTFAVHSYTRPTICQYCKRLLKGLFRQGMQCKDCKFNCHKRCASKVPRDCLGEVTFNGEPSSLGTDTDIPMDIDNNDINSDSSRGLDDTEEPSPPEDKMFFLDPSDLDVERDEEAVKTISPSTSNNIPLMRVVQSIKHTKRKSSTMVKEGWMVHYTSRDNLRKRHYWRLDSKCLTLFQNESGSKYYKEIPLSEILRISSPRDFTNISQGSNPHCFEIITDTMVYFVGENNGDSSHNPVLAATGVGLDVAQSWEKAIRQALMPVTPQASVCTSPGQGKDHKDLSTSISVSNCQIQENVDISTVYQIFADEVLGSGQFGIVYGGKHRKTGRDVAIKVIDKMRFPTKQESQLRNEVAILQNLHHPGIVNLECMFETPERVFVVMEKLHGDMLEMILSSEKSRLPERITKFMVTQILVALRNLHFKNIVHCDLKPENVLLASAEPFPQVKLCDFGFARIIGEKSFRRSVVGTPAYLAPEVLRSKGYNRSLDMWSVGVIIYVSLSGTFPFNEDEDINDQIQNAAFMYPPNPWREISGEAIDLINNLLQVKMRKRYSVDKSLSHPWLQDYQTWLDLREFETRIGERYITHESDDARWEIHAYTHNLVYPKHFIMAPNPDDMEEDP
As to conditions: at 1 µM.
By inhibition is commonly meant the relative decrease from the control value, in per cent. Consider `Cc1cc(Cl)cc2c1NC(=O)C2=NNc1ccc(S(N)(=O)=O)cc1`, for which the inhibition amounted to 1.81%.

As for `Cc1ccc(O)cc1Nc1ccnc2ccc(S(C)(=O)=O)cc12`, the inhibition stood at 22.7%. Same read-out and setting: the result for `COc1cccc(-n2ncc3c(N/N=C/c4ccc(S(C)(=O)=O)cc4)ncnc32)c1` reads -2.38%; that for `NS(=O)(=O)c1ccc(-c2cc3ccncc3cc2OCc2ccccc2)cc1`, 2.51%; that for `Cc1ccc2c(c1)/C(=N/Nc1ccc(S(N)(=O)=O)cc1)C(=O)N2`, 1.79%. With `CCCN1CCCC(c2ccc(Nc3nc(Nc4cc(F)ccc4C(N)=O)c4cc[nH]c4n3)c(OC)c2)C1` (stereo unspecified), the inhibition was determined as 72.7%. The same measure, in the same setting: the result for `COC(=O)c1cncc(/C=C/c2c(C)cc(O)cc2C)c1` reads 3.64%. The same measure, in the same setting: to `Cc1ccc(Nc2ccnc(Nc3cccc(C(N)=O)c3)n2)cc1O` belongs 9.43%; to `Nc1ccc(C#Cc2cncnc2Nc2ccc(OCc3cccc(F)c3)c(Cl)c2)cc1`, 2.64%. The same measure, in the same setting: to `CN(C)C(=O)O[C@@H]1CN[C@@H](C#Cc2cc3ncnc(Nc4ccc(OCc5cccc(F)c5)c(Cl)c4)c3s2)C1` belongs 4.35%. Regarding `NS(=O)(=O)c1ccc(N/N=C2\C(=O)Nc3ccc(Cl)cc32)cc1`, the inhibition worked out at 5.68%. For the molecule `Cc1nc(-c2ccccc2)n2nc(NCCCN3CCOCC3)ncc12`, the inhibition was determined as 2.23%. On the same count and under the same terms, the result for `CCOc1nccc2c1nc(-c1nonc1N)n2CC` reads 2.21%; that for `O=S(=O)(CCOCc1ccc(-c2ccc3ncnc(Nc4ccc(OCc5cccc(F)c5)c(Cl)c4)c3c2)o1)c1ccccc1`, 1.96%.

Regarding `NC(=O)c1cccc(Nc2nccc(Nc3cccc(F)c3)n2)c1`, the inhibition came out at 1.01%. Turning to `C[C@@H](Oc1cc(-n2cnc3ccc(OCC4CCN(C)CC4)cc32)sc1C(N)=O)c1ccccc1C(F)(F)F`, the inhibition turned out to be 16.9%.

Turning to `FC(F)(F)c1ccc(-c2nn3ncccc3c2-c2ccnc(Nc3ccc4c(c3)OCCO4)n2)cc1`, the inhibition was -0.07%. Still for that read-out and setting: to `Cc1cc(-c2ccccn2)cc(C)c1/C=C/c1cncc(-c2nn[nH]n2)c1` belongs 12.1%. The same measure, in the same setting: the result for `COc1ccc2ncnc(Nc3ccc(OCc4ccccc4)cc3)c2c1` reads 2.6%; that for `CN(C)CCCn1c(-c2nonc2N)nc2cnccc21`, 7.35%.

On to `[O-][S+]1CCN(Cc2ccc(-c3ccc4ncnc(Nc5ccc(OCc6ccccc6)c(Cl)c5)c4c3)o2)CC1`, for which the inhibition is 2.2%. Same read-out and setting: the result for `OCc1ccc(-c2nc(-c3ccccn3)c(-c3ccc4c(c3)OCO4)[nH]2)cc1` reads 8.28%. As to `COc1cc(Nc2nccc(-c3cnn4ncccc34)n2)cc(OC)c1`, the inhibition came out at 19.6%.

A further assay has as its target T2, cGMP-dependent protein kinase 1 (Homo sapiens) (UniProt Q13976).
T2 sequence (whole entry): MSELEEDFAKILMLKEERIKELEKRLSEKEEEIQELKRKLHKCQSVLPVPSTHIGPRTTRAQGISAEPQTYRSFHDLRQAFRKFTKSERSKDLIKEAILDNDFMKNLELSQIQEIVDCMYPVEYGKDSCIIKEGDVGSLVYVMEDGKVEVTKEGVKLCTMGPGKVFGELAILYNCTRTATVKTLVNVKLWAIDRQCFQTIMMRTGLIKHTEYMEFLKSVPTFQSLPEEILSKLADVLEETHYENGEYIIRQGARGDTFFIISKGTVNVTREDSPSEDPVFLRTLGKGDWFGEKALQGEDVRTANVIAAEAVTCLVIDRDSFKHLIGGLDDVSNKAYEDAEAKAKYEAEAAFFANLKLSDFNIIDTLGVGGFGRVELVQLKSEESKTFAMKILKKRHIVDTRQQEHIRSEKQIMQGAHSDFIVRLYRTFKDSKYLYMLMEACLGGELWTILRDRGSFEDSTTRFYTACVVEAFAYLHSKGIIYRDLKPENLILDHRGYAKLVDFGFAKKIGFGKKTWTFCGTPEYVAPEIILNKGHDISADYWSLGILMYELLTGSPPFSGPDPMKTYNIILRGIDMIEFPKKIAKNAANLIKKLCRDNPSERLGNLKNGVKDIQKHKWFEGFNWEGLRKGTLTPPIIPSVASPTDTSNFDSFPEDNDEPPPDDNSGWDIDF
As to conditions: at 0.1 µM.
As to `CS(=O)(=O)CCNCc1nc(-c2ccc3ncnc(Nc4ccc(OCc5cccc(C(F)(F)F)c5)cc4)c3c2)cs1`, the inhibition came out at 0.49%. Turning to `Nc1nccc(-c2c(-c3ccc(F)cc3)ncn2CCCN2CCOCC2)n1`, the inhibition was determined as 4.04%. On the same count and under the same terms, the result for `NS(=O)(=O)c1ccc(Nc2cc(-c3cccc(O)c3)n[nH]2)cc1` reads 5.01%; that for `NS(=O)(=O)c1cccc(Nc2cc(-c3ccc(F)cc3)n[nH]2)c1`, 2.36%.

With `Cc1ccc2c(-c3ccnc(Nc4ccc5c(c4)OCCO5)n3)c(-c3ccc(C(F)(F)F)cc3)nn2n1`, the inhibition is 3.03%. As to `Cc1cc(O)cc(C)c1/C=C/c1cncc(C(=O)N(C)C)c1`, the inhibition is 2.65%.

On to `CN(C)c1cc2c(Nc3ccc4c(cnn4Cc4ccccc4)c3)ncnc2cn1`, for which the inhibition came out at 0.2%. Same read-out and setting: to `COC(=O)c1ccc2c(c1)C(=Cc1cc(Br)c(O)c(Br)c1)C(=O)N2` belongs 2.45%. As for `Nc1nccc(-c2c(-c3ccc(F)cc3)nn3cc(C(F)(F)F)ccc23)n1`, the inhibition is -0.61%.

Consider `COc1cccc(-n2nc(C)c3c(N/N=C(\C)c4ccncc4)ncnc32)c1`, for which the inhibition stood at 0.03%. Same read-out and setting: the result for `Cc1cc(Cl)cc2c1NC(=O)C2=NNc1ccc(S(N)(=O)=O)cc1` reads 1.17%; that for `Cc1ccc(O)cc1Nc1ccnc2ccc(S(C)(=O)=O)cc12`, 2.84%; that for `COc1cccc(-n2ncc3c(N/N=C/c4ccc(S(C)(=O)=O)cc4)ncnc32)c1`, 1.11%. The same measure, in the same setting: to `NS(=O)(=O)c1ccc(-c2cc3ccncc3cc2OCc2ccccc2)cc1` belongs 0.96%; to `Cc1ccc2c(c1)/C(=N/Nc1ccc(S(N)(=O)=O)cc1)C(=O)N2`, 0.26%. On the same count and under the same terms, the result for `CCCN1CCCC(c2ccc(Nc3nc(Nc4cc(F)ccc4C(N)=O)c4cc[nH]c4n3)c(OC)c2)C1` (stereo unspecified) reads 7.1%; that for `COC(=O)c1cncc(/C=C/c2c(C)cc(O)cc2C)c1`, 3.3%; that for `Cc1ccc(Nc2ccnc(Nc3cccc(C(N)=O)c3)n2)cc1O`, 1.11%.

As to `Nc1ccc(C#Cc2cncnc2Nc2ccc(OCc3cccc(F)c3)c(Cl)c2)cc1`, the inhibition worked out at 3.04%.

With `CN(C)C(=O)O[C@@H]1CN[C@@H](C#Cc2cc3ncnc(Nc4ccc(OCc5cccc(F)c5)c(Cl)c4)c3s2)C1`, the inhibition was -0.86%. Still for that read-out and setting: the result for `NS(=O)(=O)c1ccc(N/N=C2\C(=O)Nc3ccc(Cl)cc32)cc1` reads 2.65%; that for `Cc1nc(-c2ccccc2)n2nc(NCCCN3CCOCC3)ncc12`, 1.36%.

Turning to `CCOc1nccc2c1nc(-c1nonc1N)n2CC`, the inhibition was 4.09%. On the same count and under the same terms, to `O=S(=O)(CCOCc1ccc(-c2ccc3ncnc(Nc4ccc(OCc5cccc(F)c5)c(Cl)c4)c3c2)o1)c1ccccc1` belongs 1.36%. On the same count and under the same terms, to `NC(=O)c1cccc(Nc2nccc(Nc3cccc(F)c3)n2)c1` belongs 0.12%. Regarding `C[C@@H](Oc1cc(-n2cnc3ccc(OCC4CCN(C)CC4)cc32)sc1C(N)=O)c1ccccc1C(F)(F)F`, the inhibition is -2.23%. For the molecule `FC(F)(F)c1ccc(-c2nn3ncccc3c2-c2ccnc(Nc3ccc4c(c3)OCCO4)n2)cc1`, the inhibition worked out at 3.5%. `Cc1cc(-c2ccccn2)cc(C)c1/C=C/c1cncc(-c2nn[nH]n2)c1`: the inhibition was determined as 3.51%.

With `COc1ccc2ncnc(Nc3ccc(OCc4ccccc4)cc3)c2c1`, the inhibition was 0.77%. Turning to `CN(C)CCCn1c(-c2nonc2N)nc2cnccc21`, the inhibition amounted to 3.68%. As for `[O-][S+]1CCN(Cc2ccc(-c3ccc4ncnc(Nc5ccc(OCc6ccccc6)c(Cl)c5)c4c3)o2)CC1`, the inhibition worked out at 1.79%. Still for that read-out and setting: the result for `OCc1ccc(-c2nc(-c3ccccn3)c(-c3ccc4c(c3)OCO4)[nH]2)cc1` reads 1.9%. In the case of `COc1cc(Nc2nccc(-c3cnn4ncccc34)n2)cc(OC)c1`, the inhibition is 12.2%.
